From the supplement of paper PMC6555819

Key:
Test in all cases: PBM binding z-score (relative to random genomic background probes); higher = stronger binding; sequences stand for … in GC…GCGATTGACAGCGTAGAATGAAGG
[1] = system: RARb homodimer (NR concentration 270 nM)
Summary of the method: (§1)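 Random background probes are the reference for binding z-scores. These scores derive from regression-normalized fluorescence on custom Agilent 4×180K protein-binding microarrays incubated 1 h with ligand-free nuclear receptor dimers. Binding was detected with antibodies against each partner (one per run).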

[2] = system: RARg:RXRa (NR concentration 270 nM, RXRa partner concentration 90 nM)
Summary of the method: as §1

[3] = system: RARg homodimer (NR concentration 270 nM)
Summary of the method: as §1

[4] = system: RXRa DBDmut IVT, anti-RXR (DBD mutation: RXRa K156A/R161A, NR concentration 90 nM)
Summary of the method: as §1

[5] = system: RXRa homodimer (NR concentration 180 nM)
Summary of the method: as §1

[6] = system: THRa:RXRa (NR concentration 90 nM, RXRa partner concentration 90 nM)
Summary of the method: as §1

[7] = system: THRa homodimer (NR concentration 90 nM)
Summary of the method: as §1

[8] = system: VDR homodimer (NR concentration 270 nM)
Summary of the method: as §1

Sequence	PBM binding z-score [1]	PBM binding z-score [2]	PBM binding z-score [3]	PBM binding z-score [4]	PBM binding z-score [5]	PBM binding z-score [6]	PBM binding z-score [7]	PBM binding z-score [8]
AGTCAAAGTTCAGGTCGAGGTAACGTAAAGCACG	3.87	4.95	4.97	3.14	3.08	4.18	2.7	2.75
CCTAGCAGGCCAGGGTCACTCACGCATTTCGCTT	2.64	2.79	2.22	0.414	3.32	2.63	1.32	1.73
AGAACGAGGGCAATGAGTTAATAGCACGGGTGGC	1.08	1.43	1.51	1.74	0.7	0.999	-0.107	1.99
CCTAGTTGGTCAGGCGGTCACACACCGGATATGA	2.12	1.41	1.67	-0.336	0.344	0.232	0.129	0.3
GCTGCTAGGTCAAGTGATGGTCAGCTAAAGCTCG	3.68	4.85	5.33	1.6	2.93	2.85	0.545	-0.211
CAAACTAGGTCGCGAAAGGTCAAAGTCGAATGAC	5.22	6.69	6.26	1.98	7.33	4.79	1.51	3.37
GTACCAAGGTGAAGAGGTCGTTGATGAGTAGGCG	2.46	3.26	1.79	0.608	2.65	2.47	1.09	2.21
CGAACTAGGTCAGAACAGGACAGTGATGGATGAT	2.11	2.39	2.83	0.564	1.13	3.48	0.141	0.283
CGTCCAAGGTCAATGCTAGGTCAGAGAAAGCATT	5.02	7.59	7.07	3.6	6.03	4.58	3	2.77
ATATGTAGGTTAGCTGGGTTCATTCAGACTAGGC	1.47	1.58	0.836	2.97	2.38	3.54	0.442	6.88
GATCCAGGGTCAAGGCCAGAGTACGCGTATTGAT	3.61	5.58	5.08	2.45	6.11	3.65	1.11	2.04
CGAACGAGGGCATGAGTTGTTAGCAAATGCCGAT	0.54	0.951	1.44	2.23	0.556	1.08	-0.284	1.12
TCATATAGGTAAATGCTAGGTGAAATTCCGATCT	0.107	0.506	0.4	1.46	0.811	1.29	0.404	-0.0885
TCATATAAGTAAAAGGTGAAAGTCGGTGTGGTAA	1.85	1.3	0.831	1.85	2.11	1.46	0.55	0.109
TAGCCTAGGTAATTCAGGGGCCAGTATAGAAAGC	0.306	0.386	-0.0521	-0.687	-0.137	0.54	-0.13	-0.354
GCATATAGGCAATACAAGGTGAAAGTCCGATTGT	0.688	0.477	0.305	0.168	0.621	3.17	0.6	-0.0976
AGAACGAGGGCAATGAGTTGATAGTACGGGTGGC	1.2	1.3	1.61	2.24	0.933	0.88	-0.483	3.56
CCTCGGAGGACAACAGGAGGTCAGAGCAGCCAGA	3.68	3.56	3.45	-0.0172	2.05	2.86	1.04	1.14
CCTACTGGGCCACGAAACGTCATTGATTCAGTGA	-0.373	-0.321	0.105	-0.404	-0.385	-0.288	-0.682	-1.01

Sequence	PBM binding z-score [1]	PBM binding z-score [2]	PBM binding z-score [3]	PBM binding z-score [4]	PBM binding z-score [5]	PBM binding z-score [6]	PBM binding z-score [7]	PBM binding z-score [8]
ATCGAAAGGTCGAGGTCAGTATAGAGAAAGGGAA	4.73	5.69	6.16	2.01	5.46	3.84	1.93	2.73
CCGACTGGGGCCAGGTTACCATAACGCACAGCCA	0.918	0.349	0.638	-0.672	0.426	0.785	0.378	-0.444
GGAACGAGGGCCAAGTTGATAGCATCTGTCGACG	-0.0615	0.0796	0.46	0.125	0.105	-0.432	-0.99	-0.364
TCTTGAAGATCAGCAGGTTAAGAAAGCTGGCCAA	-0.114	-0.154	-0.281	0.572	0.316	-0.00481	-1.05	-0.317
TCTAGCAGGCTAGAGGGTCACTCAAGAGGTACGG	2.47	2.08	1.81	0.0423	2.42	1.59	-0.445	0.31
TAGCCTAGGTCATGGGCGAGTATACCACGCGAAC	2.97	4.08	4.15	0.379	3.57	3.11	1.11	0.339
TCTCGTTGGTCAAAGGTCACACACTCGAAATGCG	5.23	7.05	6.09	1.99	8.17	4.2	2.63	2.94
TTACCAACGTGAAAGGTCGTTGATGCACGCCTTG	1.63	1.54	0.872	0.467	2.73	1.35	-0.282	1.13
CCGACTGAGGCAGAAAGGTTACCATACCATCCGG	2.04	1.26	0.925	-0.0333	1.87	1.06	-0.0968	-0.0311
ATCCAAAGGTCGACGAGGTGAGTATACACCGTTT	3.09	4.27	4.1	1.22	4.44	3.66	1.12	0.772
CCCACTGGGCCAAAAAGGTCATTGATGCCGATAA	4.44	4.8	4.56	0.161	5.23	3.02	0.878	2.74
CAAACTAGCTCACGAAAGGTCAAAGTCGAATGAC	4.81	5.46	5.04	1.31	6.26	3.62	0.952	2.53
CGTCCAAGGTCAAGGTAAGTGAAAGAGACTCGAA	4.02	6.03	7.08	3.26	5.48	3.97	2.14	1.56
TAGCCTAGGTCATTCAGGTGCCAGTATAGAAAGC	2.67	4.44	3.98	1.73	2.97	3.13	1.06	1.66
ATATGTAGATTAAGGGTCATTCAGGTTGGTTCGC	3.42	3.56	2.52	2.22	4.48	3.17	1.19	4.19
AGTCACAGTTCATCTAGGTAACGTAAGATATGCT	1.67	2.47	2.66	3.33	2.05	2.13	0.362	3.1
TCGAGTAGGTTAGTGGCATTCAGAATGGCGTCGA	-0.183	-0.478	-0.516	0.0324	-0.235	-0.441	-0.559	-0.54
ATCGAAAGGGCGAAGGTGAGTATACCCACCCGAA	1.17	1.63	1.2	-0.634	1.59	0.3	-0.75	-0.263
ACTAGCAGGCCAAGGGTCACTAAAGATTAGTCCG	3.83	4.08	3.84	0.469	4.13	2.31	0.0838	1.07

Sequence	PBM binding z-score [1]	PBM binding z-score [2]	PBM binding z-score [3]	PBM binding z-score [4]	PBM binding z-score [5]	PBM binding z-score [6]	PBM binding z-score [7]	PBM binding z-score [8]
CAAACTAGGTCAAGAGGGCAAAGTCCGCTTCCCG	4.13	5.73	5.4	1.86	4.07	3.04	1.03	1.78
CGCCAAAGTTCAAGGTAACGTAACAGAAAGCAGC	4.05	5.2	5.94	4.68	4.57	2.96	1.28	3.03
TCATATAGGTAAAAGGTGAAAGTCGGTGTGGTAA	2.06	2.24	1.17	1.87	2.96	1.77	0.633	0.737
CAAACTAGGTCAAGAAAGGTCAAAGTCGAATGAC	5.71	7.33	7.9	1.95	7.67	4.9	1.79	3.03
TCTTGTAGATCAGCAGGTTAATAAAGCTGGCCAA	-0.292	-0.0895	-0.342	0.531	0.393	0.0327	-0.292	-0.451
AATACAGGGTCGTCGTAGGCCAGAGTACGCACAG	1.42	2.13	1.29	1.76	2.81	3.4	0.245	1.78
ATCTCTAGGTAACCAAGTTCCGTGAATGCCGAAC	-0.23	0.14	0.215	0.0901	0.217	0.694	0.462	-0.111
GGAACGAGGGCAAGTTGATAGTAGAGTTTGATGG	1.75	1.54	2.17	2.51	0.814	1.36	0.454	2.31
GCAGACAGGTGAAACGAAGGTAACTCAGGGTGGC	0.36	1.1	0.315	-0.588	0.938	1.42	-0.157	-0.798
CCGAGTAGTTTATGGGGCATTCAGGCAACGGTGA	0.512	-0.0698	0.182	0.904	-0.158	0.238	0.0882	0.37
ATCTTTAGGTAACAAGTTCAGTGAAAGAGAGGAC	2.04	1.56	1.48	1.65	0.993	2.13	1.4	2.79
CAAACGAGGGCATGAGTTGATAGCAAATGCCGAT	0.782	1.53	1.79	2.13	1.29	1.56	-0.234	1.62
CTACCAAGGTGGACAAGGTCGTTGATTACTATTC	1	0.429	0.319	0.874	0.711	1.81	0.933	1.68
CCGAGTAGGTTATGGGGCGTTCAGGCAACGGTGA	0.761	0.491	0.0403	-0.298	0.251	0.608	0.402	0.062
TCATATAGGTAATACAGGTGTAAGTCGGCATCTA	-0.213	0.547	0.355	1.67	1.03	0.384	0.316	0.283
AGAATGAGGTTAAGATCAGGGACACAGAATACAT	1.6	2.36	2.14	1.14	2.48	3.39	2	1.12
CCTAGCAGGCCAATCTGTGTCACTCAAGGCTTGA	0.114	-0.172	0.279	0.249	-0.389	0.791	-0.64	-0.327
CCTATTGGGCCAAAAAGGTCATTGATGCCGATAA	4.34	4.44	4.07	0.773	4.53	3.25	0.389	2.18
CGAACGCGGGCATGAGTTGATAGCAAATGCCGAT	-0.346	-0.206	0.05	0.305	-0.124	-0.413	-0.72	0.0939
